From PubChem BioAssay (EPA / NIEHS) come the findings set out here.

Results filed as inconclusive are left out. The source made the active and inactive calls. How the source made its calls, unless noted: active means hit-call score of the fitted dose curve at least 0.9, where 1 is the maximum; inconclusive means response in the unintended direction; inactive means score below 0.9.

The target of assay [1] is Myc proto-oncogene protein (Homo sapiens) (UniProt P01106). The experiment in a line: ATG_Myc_CIS: Attagene CIS-FACTORIAL HepG2 Assay for human Myelocytomatosis (Myc) Proto-Oncogene Transcription Factor (AID 2282990; active means hit-call score of the fitted dose curve at least 0.9, where 1 is the maximum; inactive means score below 0.9). The conditions noted are these: HepG2, Attagene cis-reporter transcription factor activity; actives raise or lower the signal. In a few lines:
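Cells of the HepG2 human liver line bear multiple cis-driven reporter transcription units. Reporter mRNA after 24 h exposure is reverse-transcribed, amplified, labelled and resolved by capillary electrophoresis, with gain- or loss-of-signal fitting relative to DMSO.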

A short description of assay [2]: ATG_NRF2_ARE_CIS: Attagene CIS-FACTORIAL HepG2 Assay for human Nuclear Factor Erythroid 2 Related Factor 2 (NFR2) response to Antioxidant Response Elements (ARE) (AID 2282992; active means hit-call score of the fitted dose curve at least 0.9, where 1 is the maximum; inactive means score below 0.9;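 on AC50: reporter mRNA level measured by RT-PCR and capillary electrophoresis fluorescence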). The following applies: HepG2 Attagene ARE/NRF2 reporter, transcription factor activity; actives raise or lower the signal. The essentials:
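Transient MRTU transfection of HepG2; 24 h compound exposure; TriZol RNA, RT with oligo(dT), PCR, 6-FAM primer extension, HpaI cut, CE. Bidirectional fit vs DMSO.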

A short description of assay [3]: ATG_Oct_MLP_CIS: Attagene CIS-FACTORIAL HepG2 Assay for human Octamer-Binding Transcription Factor (Oct) (AID 2282993; active means hit-call score of the fitted dose curve at least 0.9, where 1 is the maximum; inactive means score below 0.9). The conditions noted are these: HepG2 Attagene cis-factorial Oct reporter, mRNA; actives raise or lower the signal. In a few lines: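 Transfected HepG2 cells, 24 h treatment. Reporter mRNA quantified by RT-PCR–capillary electrophoresis; bidirectional fitting against DMSO.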

Assay [4] deals with human Peroxisome Proliferator-activated Receptor alpha (PPARa), PPARA (gene 5465) (UniProt Q07869). The experiment in a line: ATG_PPARa_TRANS: Attagene TRANS-FACTORIAL HepG2 Assay for human Peroxisome Proliferator-activated Receptor alpha (PPARa) (AID 2283001). The essentials: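 Read-out is fluorescence of reporter cDNA fragments resolved by capillary electrophoresis after RT-PCR. Human HepG2 liver cells carried transfected PPARa-Gal4 chimera and GAL4-UAS reporter units, treated 24 h; activity scored as increase over DMSO.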

Assay [5] has as its target human Peroxisome Proliferator-activated Receptor delta (PPARd), PPARD (gene 5467) (UniProt Q03181). Put plainly: ATG_PPARd_TRANS: Attagene TRANS-FACTORIAL HepG2 Assay for human Peroxisome Proliferator-activated Receptor delta (PPARd) (AID 2283002). The essentials: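 Cell-based TRANS reporter: HepG2, transient MRTU transfection, 24 h exposure. Readout = reporter mRNA (RT-PCR/CE, 6-FAM). Gain-of-signal fit vs DMSO control.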

Assay [6] deals with Peroxisome proliferator-activated receptor gamma (Homo sapiens) (UniProt P37231). Put plainly: ATG_PPARg_TRANS: Attagene TRANS-FACTORIAL HepG2 Assay for human Peroxisome Proliferator-activated Receptor-gamma (PPARg) (AID 2283007). The essentials: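 Chimeric NR-Gal4 transactivation is measured in transiently transfected HepG2 cells by reporter mRNA induction at 24 h. Detection uses RT-PCR with fluorescent labelling and capillary electrophoresis; DMSO defines baseline.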

Assay [7] deals with Nuclear receptor subfamily 1 group I member 2 (Homo sapiens) (UniProt O75469). Put plainly: ATG_PXR_TRANS: Attagene TRANS-FACTORIAL HepG2 Assay for human Pregnane X Receptor (PXR) (AID 2283008). The essentials:
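Read-out is fluorescence of labelled reporter cDNA fragments separated by capillary electrophoresis after RT-PCR and HpaI digestion. Source: HepG2 cells carrying PXR-GAL4/UAS reporter constructs, treated 24 h; activity fitted upward relative to DMSO.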

The target in assay [8] is Cellular tumor antigen p53 (Homo sapiens) (UniProt P04637). The experiment in a line: ATG_p53_CIS: Attagene CIS-FACTORIAL HepG2 Assay for human p53 Transcription Factor (AID 2282994; active means hit-call score of the fitted dose curve at least 0.9, where 1 is the maximum; inactive means score below 0.9). The following applies: HepG2 p53 cis-element reporter, Attagene mRNA; actives raise or lower the signal. In a few lines:
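HepG2, transient MRTU transfection (cis promoter elements, endogenous TFs); 24 h dosing; RNA isolation, RT-PCR, 6-FAM primer extension, HpaI digest, CE fluorescence; bidirectional fit vs DMSO.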

The target in assay [9] is human Retinoic Acid Receptor gamma (RARg), RARG (gene 5916) (UniProt P13631). The experiment in a line: ATG_RARg_TRANS: Attagene TRANS-FACTORIAL HepG2 Assay for human Retinoic Acid Receptor gamma (RARg) (AID 2283009). The essentials: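 HepG2 transiently transfected with GAL4-UAS reporter units and chimeric NR-Gal4 constructs; 24 h compound exposure. Reporter mRNA quantified by RT-PCR, FAM labeling, HpaI digestion and capillary electrophoresis; gain-of-signal versus DMSO.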

Assay [10] concerns the target human Retinoic Acid Receptor beta (RARb), RARB (gene 5915) (UniProt P10826). Put plainly: ATG_RARb_TRANS: Attagene TRANS-FACTORIAL HepG2 Assay for human Retinoic Acid Receptor beta (AID 2283004). In a few lines: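 Induction of reporter mRNA from a chimeric RARb-Gal4 construct was measured by RT-PCR, FAM labelling, HpaI digestion and capillary electrophoresis. Measurements followed 24 h compound treatment of transiently transfected human HepG2 liver cells, with DMSO as baseline.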

Assay [11] concerns the target human RAR-related Orphan Receptor beta (RORb), RORB (gene 6096) (UniProt Q92753). The experiment in a line: ATG_RORb_TRANS: Attagene TRANS-FACTORIAL HepG2 Assay for human RAR-related Orphan Receptor beta (RORb) (AID 2283010). In a few lines:
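HepG2 cells transiently transfected with GAL4-UAS reporter units expressing chimeric NR-Gal4 protein; reporter mRNA measured 24 h after dosing by RT-PCR, 6-FAM labelling and capillary electrophoresis. Gain-of-signal fitted relative to DMSO baseline.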

The target in assay [12] is human RAR-related Orphan Receptor gamma (RORg), RORC (gene 6097) (UniProt P51449). The experiment in a line: ATG_RORg_TRANS: Attagene TRANS-FACTORIAL HepG2 Assay for human RAR-related Orphan Receptor gamma (RORg) (AID 2283011). In a few lines:
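Reporter transcripts from a transfected RORg-GAL4 chimera in HepG2 cells were quantified 24 h after dosing by RT-PCR, 6-FAM labelling, HpaI digestion and capillary electrophoresis; increases over DMSO baseline were fitted.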

A short description of assay [13]: BSK_3C_TissueFactor: BioMAP Diversity Plus: 3C Assay for Tissue Factor Biomarker Activity (AID 2282997; active means hit-call score of the fitted dose curve at least 0.9, where 1 is the maximum; inactive means score below 0.9). The conditions noted are these: BioMAP 3C HUVEC, tissue factor biomarker readout; actives raise or lower the signal. The essentials: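 Dosing of human umbilical vein endothelial cells preceded a 24 h incubation. Tissue Factor was then read by ELISA, with increases and decreases both scored relative to DMSO controls.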

Assay [14] is described as follows: BSK_3C_uPAR: BioMAP Diversity Plus: 3C Assay for Urokinase-type plasminogen activator receptor (uPAR) Biomarker Activity (AID 2282998; active means hit-call score of the fitted dose curve at least 0.9, where 1 is the maximum; inactive means score below 0.9). The following applies: BioMAP 3C HUVEC, uPAR biomarker ELISA; actives raise or lower the signal. The essentials:
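Readout: ELISA for surface uPAR. System: human umbilical vein endothelial primary cells, 24 h after chemical exposure. Analysis: bidirectional fit, DMSO baseline.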
For orientation: ELISA stands for enzyme-linked immunosorbent assay.

Assay [15] in a line: BSK_3C_VCAM1: BioMAP Diversity Plus: 3C Assay for Vascular cell adhesion molecule 1 (VCAM1) Biomarker Activity (AID 2282999; active means hit-call score of the fitted dose curve at least 0.9, where 1 is the maximum; inactive means score below 0.9). The following applies: BioMAP 3C HUVEC, VCAM1 ELISA, cytokine-stimulated; actives raise or lower the signal. The essentials:
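Endothelial cells from human umbilical vein are treated with test chemical. At 24 h, VCAM-1 is measured by ELISA, and responses in either direction are fitted relative to DMSO.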

Assay [16] in a line: BSK_4H_Eotaxin3: BioMAP Diversity Plus: 4H Assay for Eotaxin 3 Biomarker Activity (AID 2283000; active means hit-call score of the fitted dose curve at least 0.9, where 1 is the maximum; inactive means score below 0.9;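 on outcome: CCL26 protein level quantified by ELISA in parallel with SRB cytotoxicity check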). The conditions noted are these: primary human endothelial cells (HUVEC); actives raise or lower the signal. In a few lines:
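Human umbilical vein endothelial cells (BSK_4H system) dosed with test chemical; Eotaxin-3 (CCL26) measured by ELISA 24 h after dosing. Bidirectional curve fitting relative to DMSO negative control as baseline.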

Assay [17] addresses Retinoic acid receptor alpha (Homo sapiens) (UniProt P10276). Put plainly: ATG_RARa_TRANS: Attagene TRANS-FACTORIAL HepG2 Assay for human Retinoic Acid Receptor alpha (RARa) (AID 2283005). In a few lines: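 Reporter transcripts, measured by RT-PCR with fluorescent labeling and capillary electrophoresis after 24 h dosing, reflect activity of an exogenous human RARa–GAL4 fusion in transiently transfected HepG2. Fitted for increase relative to DMSO.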

Assay [18] in a line: BSK_3C_Proliferation: Cell Proliferation Assessment in the BioMAP Diversity Plus: 3C Assay (AID 2283006; active means hit-call score of the fitted dose curve at least 0.9, where 1 is the maximum; inactive means score below 0.9;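 on AC50: potency may reflect either rise or fall in cell number versus DMSO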). The conditions noted are these: primary human endothelial cells (HUVEC). In a few lines:
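Subconfluent HUVEC (3C system) cultured with chemical; relative cell number read at 48 h by sulforhodamine B total-protein staining (0.1% SRB after 10% TCA fixation, 560 nm). Bidirectional fit relative to DMSO.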

Chain of human Retinoic Acid Receptor beta (RARb), RARB (gene 5915) (P10826 whole entry, looked up, the tested form may be a part): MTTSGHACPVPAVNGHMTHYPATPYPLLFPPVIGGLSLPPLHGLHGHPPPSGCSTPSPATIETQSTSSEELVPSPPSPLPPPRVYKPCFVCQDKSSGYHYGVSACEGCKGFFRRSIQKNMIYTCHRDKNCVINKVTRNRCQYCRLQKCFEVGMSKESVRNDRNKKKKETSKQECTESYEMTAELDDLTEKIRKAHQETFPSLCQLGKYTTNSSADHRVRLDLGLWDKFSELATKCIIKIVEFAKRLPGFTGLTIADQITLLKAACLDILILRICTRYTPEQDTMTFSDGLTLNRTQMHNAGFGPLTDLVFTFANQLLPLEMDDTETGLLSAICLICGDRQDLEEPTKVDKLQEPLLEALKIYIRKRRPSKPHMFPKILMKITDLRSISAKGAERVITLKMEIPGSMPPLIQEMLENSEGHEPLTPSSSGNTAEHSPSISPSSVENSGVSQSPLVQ
Chain of human Retinoic Acid Receptor gamma (RARg), RARG (gene 5916) (P13631 whole entry, looked up, the tested form may be a part): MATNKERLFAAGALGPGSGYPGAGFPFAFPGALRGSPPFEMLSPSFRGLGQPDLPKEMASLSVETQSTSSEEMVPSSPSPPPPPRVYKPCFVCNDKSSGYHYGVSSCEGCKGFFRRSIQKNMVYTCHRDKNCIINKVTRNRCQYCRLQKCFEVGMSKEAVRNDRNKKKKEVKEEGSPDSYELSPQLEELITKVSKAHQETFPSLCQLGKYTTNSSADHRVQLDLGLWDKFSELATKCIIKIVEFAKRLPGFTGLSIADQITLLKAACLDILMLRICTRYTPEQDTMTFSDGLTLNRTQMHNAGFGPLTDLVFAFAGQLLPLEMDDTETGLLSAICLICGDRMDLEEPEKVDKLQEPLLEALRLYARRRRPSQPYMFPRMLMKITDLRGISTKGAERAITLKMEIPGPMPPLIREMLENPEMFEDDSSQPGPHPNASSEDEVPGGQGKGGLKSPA
Chain of Retinoic acid receptor alpha (Homo sapiens) (P10276 whole entry, looked up, the tested form may be a part): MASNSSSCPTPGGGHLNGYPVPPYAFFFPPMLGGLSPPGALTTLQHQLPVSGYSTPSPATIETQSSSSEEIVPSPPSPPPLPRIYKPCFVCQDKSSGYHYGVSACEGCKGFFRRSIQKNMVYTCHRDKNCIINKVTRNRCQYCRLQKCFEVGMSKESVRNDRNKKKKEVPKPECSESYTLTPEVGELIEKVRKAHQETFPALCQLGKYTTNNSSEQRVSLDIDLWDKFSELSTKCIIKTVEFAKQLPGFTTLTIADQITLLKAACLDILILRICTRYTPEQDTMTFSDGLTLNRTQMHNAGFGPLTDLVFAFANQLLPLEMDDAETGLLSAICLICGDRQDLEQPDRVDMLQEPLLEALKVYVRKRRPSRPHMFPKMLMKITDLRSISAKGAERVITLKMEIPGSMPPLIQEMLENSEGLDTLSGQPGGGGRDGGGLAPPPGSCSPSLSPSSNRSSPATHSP
Chain of human Peroxisome Proliferator-activated Receptor delta (PPARd), PPARD (gene 5467) (Q03181 whole entry, looked up): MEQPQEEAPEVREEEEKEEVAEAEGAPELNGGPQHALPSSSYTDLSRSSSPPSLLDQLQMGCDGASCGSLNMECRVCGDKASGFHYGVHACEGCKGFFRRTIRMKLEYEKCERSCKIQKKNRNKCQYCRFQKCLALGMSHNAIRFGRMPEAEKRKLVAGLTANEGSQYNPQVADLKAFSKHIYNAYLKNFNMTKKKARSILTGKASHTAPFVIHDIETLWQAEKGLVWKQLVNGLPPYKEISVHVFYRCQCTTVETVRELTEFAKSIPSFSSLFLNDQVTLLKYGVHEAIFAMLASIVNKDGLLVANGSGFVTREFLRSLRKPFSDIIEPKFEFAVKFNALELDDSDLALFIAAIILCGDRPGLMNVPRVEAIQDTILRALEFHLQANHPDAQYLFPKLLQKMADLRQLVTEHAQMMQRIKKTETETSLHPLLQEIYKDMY
Chain of human RAR-related Orphan Receptor gamma (RORg), RORC (gene 6097) (P51449 whole entry, looked up, the tested form may be a part): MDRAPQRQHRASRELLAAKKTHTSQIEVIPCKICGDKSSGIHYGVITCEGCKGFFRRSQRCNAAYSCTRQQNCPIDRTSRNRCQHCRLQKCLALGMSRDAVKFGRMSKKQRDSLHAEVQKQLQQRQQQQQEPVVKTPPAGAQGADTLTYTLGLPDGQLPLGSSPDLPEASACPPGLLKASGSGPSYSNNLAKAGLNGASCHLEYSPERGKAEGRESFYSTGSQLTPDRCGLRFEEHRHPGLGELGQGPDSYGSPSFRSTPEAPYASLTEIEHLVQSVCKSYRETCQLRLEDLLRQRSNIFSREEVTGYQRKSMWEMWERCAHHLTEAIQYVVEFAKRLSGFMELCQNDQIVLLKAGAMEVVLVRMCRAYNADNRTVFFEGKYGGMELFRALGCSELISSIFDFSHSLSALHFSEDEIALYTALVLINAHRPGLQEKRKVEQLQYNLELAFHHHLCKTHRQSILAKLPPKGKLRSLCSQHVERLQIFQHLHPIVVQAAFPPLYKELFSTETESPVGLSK
Chain of human Peroxisome Proliferator-activated Receptor alpha (PPARa), PPARA (gene 5465) (Q07869 whole entry, looked up, the tested form may be a part): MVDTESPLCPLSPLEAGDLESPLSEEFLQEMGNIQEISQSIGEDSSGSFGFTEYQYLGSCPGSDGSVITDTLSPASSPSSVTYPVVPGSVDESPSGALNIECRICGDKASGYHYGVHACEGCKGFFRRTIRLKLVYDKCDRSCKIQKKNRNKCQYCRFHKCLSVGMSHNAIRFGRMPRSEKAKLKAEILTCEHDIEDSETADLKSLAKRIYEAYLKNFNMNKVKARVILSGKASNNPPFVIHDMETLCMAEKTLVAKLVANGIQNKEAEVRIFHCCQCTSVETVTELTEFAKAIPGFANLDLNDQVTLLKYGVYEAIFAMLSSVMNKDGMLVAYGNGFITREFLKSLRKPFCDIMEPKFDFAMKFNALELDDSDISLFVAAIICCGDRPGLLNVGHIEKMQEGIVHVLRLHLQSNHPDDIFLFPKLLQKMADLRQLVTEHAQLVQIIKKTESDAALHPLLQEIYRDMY
Chain of Peroxisome proliferator-activated receptor gamma (Homo sapiens) (P37231 whole entry, looked up, the tested form may be a part): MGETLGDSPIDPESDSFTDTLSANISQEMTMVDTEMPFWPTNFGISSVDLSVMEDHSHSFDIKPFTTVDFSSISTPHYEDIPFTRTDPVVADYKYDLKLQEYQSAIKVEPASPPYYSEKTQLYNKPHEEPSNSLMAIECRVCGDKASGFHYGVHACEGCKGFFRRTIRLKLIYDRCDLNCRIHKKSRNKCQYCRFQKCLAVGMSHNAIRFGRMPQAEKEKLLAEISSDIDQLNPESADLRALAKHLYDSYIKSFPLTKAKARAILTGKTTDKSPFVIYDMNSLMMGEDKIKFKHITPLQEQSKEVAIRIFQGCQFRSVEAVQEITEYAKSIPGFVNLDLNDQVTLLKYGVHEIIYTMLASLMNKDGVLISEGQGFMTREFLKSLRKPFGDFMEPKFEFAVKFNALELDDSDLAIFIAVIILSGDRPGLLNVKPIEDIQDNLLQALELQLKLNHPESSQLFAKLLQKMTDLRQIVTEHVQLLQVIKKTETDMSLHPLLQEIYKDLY
Chain of Myc proto-oncogene protein (Homo sapiens) (P01106 whole entry, looked up): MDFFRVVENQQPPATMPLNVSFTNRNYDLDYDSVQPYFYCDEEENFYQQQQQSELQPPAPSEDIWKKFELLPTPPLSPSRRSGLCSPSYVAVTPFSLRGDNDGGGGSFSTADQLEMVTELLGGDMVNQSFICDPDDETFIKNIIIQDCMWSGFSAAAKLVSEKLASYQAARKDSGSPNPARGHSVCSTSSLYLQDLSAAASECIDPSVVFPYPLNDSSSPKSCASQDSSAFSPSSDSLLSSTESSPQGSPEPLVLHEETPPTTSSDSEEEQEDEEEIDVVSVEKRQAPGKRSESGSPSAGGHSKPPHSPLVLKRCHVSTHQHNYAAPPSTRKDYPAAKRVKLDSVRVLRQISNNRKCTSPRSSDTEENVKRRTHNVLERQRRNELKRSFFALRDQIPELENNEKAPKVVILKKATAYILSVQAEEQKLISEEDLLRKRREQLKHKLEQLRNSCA
Chain of Nuclear receptor subfamily 1 group I member 2 (Homo sapiens) (O75469 whole entry, looked up, the tested form may be a part): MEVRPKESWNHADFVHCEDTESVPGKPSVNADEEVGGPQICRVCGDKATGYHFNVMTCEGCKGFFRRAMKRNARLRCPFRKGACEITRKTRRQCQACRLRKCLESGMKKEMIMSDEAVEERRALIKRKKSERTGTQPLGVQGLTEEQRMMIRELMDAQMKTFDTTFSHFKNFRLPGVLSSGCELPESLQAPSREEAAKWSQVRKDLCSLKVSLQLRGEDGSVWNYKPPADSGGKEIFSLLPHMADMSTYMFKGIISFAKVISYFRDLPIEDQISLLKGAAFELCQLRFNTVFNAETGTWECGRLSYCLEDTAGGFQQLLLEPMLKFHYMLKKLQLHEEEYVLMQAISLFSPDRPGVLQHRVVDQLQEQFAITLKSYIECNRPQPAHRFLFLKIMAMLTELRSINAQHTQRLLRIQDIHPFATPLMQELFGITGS
Chain of human RAR-related Orphan Receptor beta (RORb), RORB (gene 6096) (Q92753 whole entry, looked up, the tested form may be a part): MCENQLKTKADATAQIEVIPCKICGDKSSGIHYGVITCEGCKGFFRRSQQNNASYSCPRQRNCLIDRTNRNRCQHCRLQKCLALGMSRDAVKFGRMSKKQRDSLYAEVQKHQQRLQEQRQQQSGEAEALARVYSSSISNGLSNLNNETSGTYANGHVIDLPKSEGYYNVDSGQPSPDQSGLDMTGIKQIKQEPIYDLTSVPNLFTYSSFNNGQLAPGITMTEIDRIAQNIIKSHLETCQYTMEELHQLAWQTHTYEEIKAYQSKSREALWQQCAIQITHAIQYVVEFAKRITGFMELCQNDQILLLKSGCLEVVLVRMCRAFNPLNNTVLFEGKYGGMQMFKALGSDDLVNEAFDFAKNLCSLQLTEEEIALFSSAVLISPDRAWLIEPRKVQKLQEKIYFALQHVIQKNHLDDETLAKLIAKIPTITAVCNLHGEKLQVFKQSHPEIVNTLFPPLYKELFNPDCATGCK

As to `CC(=O)CC(=O)Nc1ccccc1`, the compound was classed as inactive in assay [1], in [2], in assay [3], in assay [4], in assay [5] and in assay [6]. Moreover, the call in [7] was inactive.
As to `CN(C)CCOC(C)(c1ccccc1)c1ccccn1` (stereo not drawn), the outcome in [1], in [2], in assay [8], in assay [5], in assay [7] and in [9] was inactive.
As for `CCOc1ccc(NC(=O)CC(C)=O)cc1`, the outcome in assay [1], in assay [2], in [3], in [4], in assay [10] and in [7] was inactive. For the same compound, the call in [11] and in assay [12] was inactive.
For `COc1cc(Cl)c(OC)cc1N`, the compound was classed as inactive in [1], in assay [2], in [3], in assay [13], in [14] and in assay [15]. For the same compound, the result in assay [16], in assay [4], in assay [5], in assay [10], in assay [17] and in [18] was inactive. Besides, the result in assay [6], in assay [7] and in [9] was inactive.
On to `CCCCCCC(=O)c1ccccc1`, for which the outcome in assay [1], in assay [3], in assay [4] and in assay [5] was inactive. Further, the AC50 (as a rule, the concentration giving half of the maximal activity seen) in assay [2] was 121 µM (active); in [6] it was 42.8 µM (active); in [7] it was 59.2 µM (active).
Take `CCCCC(CC)COC(C)=O` (stereo not drawn): the call in assay [1], in assay [2], in assay [4], in assay [5], in [10] and in assay [17] was inactive. The outcome in [7], in assay [9] and in [12] was inactive.
As for `CCC(C)c1cc([N+](=O)[O-])cc([N+](=O)[O-])c1OC(=O)OC(C)C` (stereo not drawn), the result in [1], in assay [4], in assay [5], in assay [10], in assay [17] and in assay [9] was inactive. The call in [11] and in assay [12] was inactive. Besides, the AC50 in assay [2] is 5.1 µM (active); in [8], 25 µM (active); in assay [13], 9.93 µM (active); in assay [14], 11.3 µM (active); in assay [15], 19.4 µM (active); in assay [16], 8.5 µM (active). Moreover, the AC50 is 5.44 µM (active) in [18] and 0.774 µM (active) in assay [6].
